Most compounds without a hit are left out; they make up all but 2.6% or so of the library.
MLLE-PAM2 inh – blocks PAM2 peptide binding to the PABP1 MLLE domain | P11940 | inhibition, % at 20 µM | GST-MLLE / FITC-PAM2 fluorescence polarization | AID 588489 | 360,000 tested, 0.36% active; in the data active means inhibition above about 35%, passing the limit was not always enough
A3G deaminase – inhibitors of human APOBEC3G DNA deaminase; Q9HC16; recombinant A3G, ssDNA deamination FAM/TAMRA fluorescence; inhibition, % at 20 µM; 330,000 tested, 0.28% active; AID 493012;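 active means inhibition of at least 40% at 20 µM, with no more than 30% in the related APOBEC3A deaminase screen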
Target sequence (Q9HC16 whole entry, looked up): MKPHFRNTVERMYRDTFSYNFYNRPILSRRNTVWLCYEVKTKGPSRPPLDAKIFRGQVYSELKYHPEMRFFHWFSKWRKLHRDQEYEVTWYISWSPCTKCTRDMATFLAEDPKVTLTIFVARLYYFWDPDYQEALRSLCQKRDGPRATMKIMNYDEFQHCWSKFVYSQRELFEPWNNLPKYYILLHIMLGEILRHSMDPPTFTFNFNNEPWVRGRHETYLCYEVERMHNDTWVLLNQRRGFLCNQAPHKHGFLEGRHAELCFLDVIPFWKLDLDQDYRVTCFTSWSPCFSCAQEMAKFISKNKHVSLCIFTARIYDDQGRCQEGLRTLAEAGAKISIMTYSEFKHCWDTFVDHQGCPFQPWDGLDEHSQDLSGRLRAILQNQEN
PHOSPHO1 block – blocks human PHOSPHO1 phosphatase activity | recombinant PHOSPHO1, absorbance phosphatase assay | 290,000 tested, 1.1% active | inhibition, % at 13.3 µM | AID 1565 | Q8TCT1; in the data active means inhibition above about 60%
PABP polyA inh – PABP-poly(A) binding inhibition; P11940; PABP-poly(A) RNA binding, fluorescence polarization; calls only at 35 µM; 290,000 tested, 1% active;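 further: calls also rest on retests at 20 µM and on dose response follow-up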
A3A deaminase – inhibitors of human APOBEC3A DNA deaminase | inhibition, % at 20 µM | 330,000 tested, 0.41% active | recombinant A3A, FAM/TAMRA ssDNA deamination fluorescence;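 active means at least 40% inhibition at 20 µM here, with at most 30% in a related deaminase screen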
eIF4H inh – inhibitors of RNA binding by human eIF4H; AID 2012; 290,000 tested, 0.94% active; inhibition, % at 35 µM; eIF4H fluorescence polarization binding assay;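 further: calls also rest on retests at 20 µM and on dose response follow-up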
APOBEC3G confirm – confirmation of human APOBEC3G DNA deaminase inhibitors. shares compounds with A3G deaminase. inhibition, % at 20 µM. recombinant A3G ssDNA deaminase, UDG/FAM-TAMRA fluorescence. 890 tested, 72% active;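 active means inhibition reaching a set limit in any replicate at 20 µM, the limit being 80% of the first screen's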
UDG ctr A3G – inhibits E. coli UDG, flagging false APOBEC3G inhibitors; shares compounds with A3G deaminase; UDG counterscreen, FAM/TAMRA oligo fluorescence; inhibition, % at 20 µM; 710 tested, under 10 active;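 active means compounds giving 40% or more inhibition at 20 µM in any one of the three replicates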;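 further: inhibitors lower the FAM signal released by uracil excision and alkaline cleavage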
Numbers stand for hits; – = inactive; · = no result given; + = active, no number; ! = not active in a repeat. Unless noted, how the calls were made is not given here.

SMILES	MLLE-PAM2 inh	A3G deaminase	PHOSPHO1 block	PABP polyA inh	A3A deaminase	eIF4H inh	APOBEC3G confirm	UDG ctr A3G
O=[N+]([O-])c1ccccc1/C=N/n1c(-c2cccnc2)n[nH]c1=S	–	69.4	–	–	–	–	80.5	–
COc1ccc(C(=O)OCc2c(-c3ccccc3)ncc3ccccc23)cc1	–	–	·	·	–	·	·	·
NC1=NC(=O)/C(=C/c2ccc(Br)cc2)S1	–	–	–	–	–	–	·	·
COc1ccc(C2CC(=O)N3CN(c4ccc(C)c(Cl)c4)CSC3=C2C#N)cc1 (stereo not given)	–	52	83	–	–	–	52	·
COCC(=O)N1CCC(Oc2ccc(C(=O)N3CCSCC3)cc2)CC1	–	–	–	–	–	–	·	·
O=C(CCS(=O)(=O)c1ccc(F)cc1)Nc1nc(-c2ccncc2)cs1	–	61.1	–	–	–	–	52.6	·
O=C(COC(=O)c1ccc(F)c(S(=O)(=O)N2CCOCC2)c1)NC1CC1	–	–	·	·	–	·	·	·
Cn1nc(-c2ccccc2)cc1NC(=O)[C@@H]1O[C@H](CO)[C@H](O)[C@H](O)[C@H]1O	–	·	·	·	·	·	·	·
COCCCN(CCNC(=O)c1ccc(NC2=NC3CS(=O)(=O)CC3S2)cc1)Cc1ccco1 (stereo not given)	–	–	–	–	–	–	·	·
CN1CCc2cccc3c2[C@H]1Cc1ccc(O)c(O)c1-3	–	51!	–	–	–	–	103	–
Cc1ccc(-c2nnc3sc(C4COc5ccccc5O4)nn23)cc1 (stereo not given)	–	–	–	–	–	–	·	·
S=c1[nH]nc(-c2cccnc2)n1/N=C/c1ccccc1	–	43.7	–	–	–	–	80.5	–
Cc1cccc(/C=N/n2c(-c3ccncc3)n[nH]c2=S)c1	–	79	–	–	–	–	99	–
COc1ccc2sc(N(CCN(C)C)C(=O)c3ccc4ccccc4c3)nc2c1	–	–	–	–	–	–	·	·
C=C(C)C(=O)Nc1cccc(C2=NOC3(C2)C[C@@H](C(N)=O)N(C(=O)C(=C)C)C3)c1 (stereo not given in full)	–	88	–	+	–	93	92	–
S=c1[nH]nc(-c2ccco2)n1/N=C/C(Cl)=C/c1ccccc1	–	–	–	–	–	–	·	·
Cc1ccc(-c2cc3c(n2-c2ccc(C(=O)O)cc2)CCCC3=O)cc1	–	–	–	–	–	–	·	·
Cc1cn([C@H]2C[C@H](O)[C@@H](CNCc3ccc(CN(C)S(C)(=O)=O)o3)O2)c(=O)[nH]c1=O	–	·	·	·	·	·	·	·
C=CCn1c(CSc2ccccc2[N+](=O)[O-])n[nH]c1=S	–	46	–	+	–	84	68	–
CCN=C1SC(C(=O)Nc2cccc(C)c2)CC(=O)N1CC (stereo not given)	–	–	–	–	–	–	·	·
CCCCOC(=O)C1=C(C)N(C)C(=O)NC1c1cc2c(cc1Br)OCO2 (stereo not given)	–	·	·	·	·	·	·	·
CCC(Oc1ccccc1)C(=O)Nc1ccc(C)c(S(=O)(=O)N2CCOCC2)c1 (stereo not given)	–	81	·	·	–	·	–	·
Cc1sc2nc(COC(=O)c3ccc(O)cc3)[nH]c(=O)c2c1C	–	–	–	–	–	–	·	·
O=S1OC(c2ccccc2)c2cc(Cl)ccc21 (stereo not given)	–	41	·	·	–	·	–	·
Oc1ccc(-c2nc(=S)[nH][nH]2)cc1	–	64	–	–	–	–	90	–
SMILES	MLLE-PAM2 inh	A3G deaminase	PHOSPHO1 block	PABP polyA inh	A3A deaminase	eIF4H inh	APOBEC3G confirm	UDG ctr A3G
Cn1c(=O)c2cc3c(nc2n(C)c1=O)CC(c1ccccc1)CC3=O (stereo not given)	–	–	–	–	–	–	·	·
O=[N+]([O-])c1cc2c(cc1/C=N/n1c(-c3ccccc3)n[nH]c1=S)OCO2	–	54.8	106.0	–	–	58.6	83.5	–
Cc1nn(Cc2ccc(C(=O)O)o2)c(C)c1[N+](=O)[O-]	–	54	–	–	–	–	–	–
COC(=O)C(C)Sc1n[nH]c(=S)s1 (stereo not given)	–	84	102	–	–	–	84	–
CCN(CC)CCCNC(=O)c1ccc(S(=O)(=O)Nc2ccc(C)c(C)c2)cc1	–	–	·	·	–	·	·	·
Cc1ccc(/C=N/n2c(-c3ccncc3)n[nH]c2=S)o1	–	47	–	–	–	–	90	–
CCN1CCN(c2nc(C)nc3c2sc(=S)n3C)CC1	–	46	60	–	–	–	45	·
C=CC(=O)NC(C)(C)CCN1CCOCC1	–	–	–	–	–	–	·	·
CC(C)CC1C(=O)N(Cc2cn(Cc3ccco3)nn2)CCS(=O)(=O)N1Cc1ccc(-c2ccncc2)cc1 (stereo not given)	–	·	·	·	·	·	·	·
CN(C)S(=O)(=O)c1ccc(Cl)c(C(=O)NNC(=O)c2ccc3c(c2)OCO3)c1	–	–	·	·	–	·	·	·
CCOC(=O)c1ccc(-n2c(=S)sc3c(=O)[nH]c(C)nc32)cc1	–	56	–	–	–	–	40	–
COc1ccc(/C=C2\N=C(c3ccc(C)cc3)OC2=O)cc1	–	–	–	–	–	–	·	·
COc1cc(CN2C(=O)C(Cc3ccccc3)ON=C2c2ncccc2C)cc(OC)c1 (stereo not given)	–	·	·	·	·	·	·	·
COc1cc(-c2nn3c(C4CCCCC4)nnc3s2)cc(OC)c1OC	–	–	–	–	–	–	·	·
CCOC(=O)N1CCN(C(=O)CNS(=O)(=O)c2cccs2)CC1	–	–	–	–	–	–	·	·
S=c1[nH]nc(-c2ccncc2)n1/N=C/c1ccccc1	–	55	–	–	–	–	71	–
Cn1c(CSCCOc2ccccc2)n[nH]c1=S	–	41	–	–	–	–	–	·
CC(Oc1ccc(Br)cc1Br)C(=O)Nc1cccnc1Cl (stereo not given)	–	–	–	–	–	–	·	·
COc1ccc(-c2nc(=S)[nH][nH]2)cc1OC	–	61	–	–	–	–	93	–
Cc1ccccc1NC(=S)Nc1cccc2cnccc12	–	–	–	–	–	–	·	·
CCOC(=O)c1sc(NC(=O)C2CCCO2)c(C(=O)OCC)c1C (stereo not given)	·	·	–	–	·	–	·	·
Cc1ccn2c(C(=O)c3ccc(Cl)cc3)cnc2c1	–	46	–	–	–	–	–	·
CC(=O)c1ccc(OCC(=O)OCC(=O)c2ccc(S(=O)(=O)N3CCCCC3)cc2)cc1	–	·	·	·	·	·	·	·
CC(/C=N/n1c(-c2ccco2)n[nH]c1=S)=C\c1ccco1	–	62	–	–	–	–	58	–
Cc1ccc(C)c(Cn2cnc3c(cnn3C(C)(C)C)c2=O)c1	–	58	–	–	–	–	–	·
COc1ccc(OCc2nnc(SCC(=O)N(C)Cc3ccccc3)n2N)cc1	–	47	–	–	–	–	41	–
